Compound activity (PubChem)
Shown are actives, neighbours in structure and some others; about 3.1% of the full set was active somewhere.
TrxR1 substrate – rat thioredoxin reductase 1 substrate activity. purified TrxR1 substrate turnover, NADPH consumption readout. O89049. actives 0.01% (n = 390,000). Potency, µM (doses to about 114 µM); also: nearly all actives have a fitted effect of over 50% in size
Target sequence (O89049 whole entry, looked up): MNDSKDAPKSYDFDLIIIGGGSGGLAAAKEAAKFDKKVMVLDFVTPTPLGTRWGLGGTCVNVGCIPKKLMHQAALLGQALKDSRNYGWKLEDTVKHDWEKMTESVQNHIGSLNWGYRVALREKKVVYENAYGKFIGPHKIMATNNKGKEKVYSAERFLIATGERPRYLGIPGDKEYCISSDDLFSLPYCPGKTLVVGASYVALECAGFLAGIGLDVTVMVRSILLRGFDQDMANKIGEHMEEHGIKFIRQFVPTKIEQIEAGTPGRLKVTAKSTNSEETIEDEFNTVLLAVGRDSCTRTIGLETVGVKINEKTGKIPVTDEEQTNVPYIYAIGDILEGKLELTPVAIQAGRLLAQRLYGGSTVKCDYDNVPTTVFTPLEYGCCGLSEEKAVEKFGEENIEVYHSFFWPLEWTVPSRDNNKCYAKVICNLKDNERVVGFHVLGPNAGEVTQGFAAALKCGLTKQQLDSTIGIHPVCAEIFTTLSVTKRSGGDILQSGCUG
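Rat TrxR1, dispensed at 90 nM, was prereduced with 400 uM NADPH (final) for 5 min at ~22 deg C, then incubated with compound 15 min before 400 uM selenite. A first-read NADPH fluorescence drop versus no-compound background flagged substrates.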
Mito fusion yeast – blocks mitochondrial division or promotes mitochondrial fusion | Potency, µM (titrated, usually from 46.1 µM), most hits filed as activators | actives 0.23% (n = 320,000) | S. cerevisiae fusion-defective mutant growth rescue, CellTiterGlo 48 h; also: nearly all actives have a fitted effect of over 45% in size
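S. cerevisiae fusion-defective temperature-sensitive mutants (e.g. fzo1-1, mgm1-5) grown 48 h at 37C in YPEG (ethanol/glycerol non-fermentable) medium with 23 nl compound per well; growth rescue read as CellTiterGlo luminescence.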
A549 viability – kills or reduces viability of A549 cells in Nrf2 counter-screen | A549 ARE-Fluc cells, CellTiter-Fluor viability, 18-24 h | Potency, µM (doses to about 46 µM), most hits filed as inhibitors | actives 0.16% (n = 390,000) | AID 504648
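A549 ARE_Fluc cells in 5% FBS OPTI-MEM were exposed to compounds in concentration-response for 18-24 h at 37 deg C. Viability was read by CellTiter-Fluor fluorescence (Ex 405/Em 525) after 30 min, before the luciferase read.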
rTrxR1 inhibitor – rat TrxR1 inhibition | recombinant rTrxR1, NADPH fluorescence consumption, selenite substrate | Potency, µM (highest dose often 114 µM), most hits filed as inhibitors | actives 1% (n = 390,000); also: nearly all actives have a fitted effect of over 65% in size
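Rat TrxR1 (90 nM in the dispensed reagent) was pre-reduced with 400 uM NADPH for 5 min at room temperature, then incubated with compound for 15 min. After 400 uM selenite was added, NADPH fluorescence (Ex 340/Em 450 nm) was followed for 8 min.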
Nrf2 block – inhibitors of Nrf2 signaling | actives 2.1% (n = 360,000) | A549 ARE-Fluc reporter, luciferase luminescence, 18-24 h | Potency, µM (series often up to 46 µM), most hits filed as inhibitors | AID 504444; also: nearly all actives have a fitted effect of over 60% in size
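Quantitative HTS in A549 cells stably bearing an antioxidant response element-firefly luciferase construct. Inhibition of Nrf2-driven transcription was scored by luminescence after 18-24 h of compound exposure at 37 °C.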
IDH1 R132H inh – inhibitors of human mutant IDH1 R132H; IDH1-R132H enzyme, NADPH consumption, diaphorase/resazurin fluorescence; Potency, µM (titrated, usually from 76.6 µM), actives largely listed as inhibitors; actives 0.093% (n = 390,000); AID 602179; also: nearly all actives have a fitted effect of over 65% in size
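IDH1-R132H (0.5 ug/mL dispensed) in pH 7.5 Tris buffer was preincubated 30 min with compound, then given a substrate mix of 0.016 mM NADPH and 2 mM alpha-KG for 80 min at room temperature; remaining NADPH was read by diaphorase/resazurin fluorescence.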
Hits are given with their value; - = inactive; ? = inconclusive; . = no result given; [ ] = another dose, or the depositor's remark. Calls follow the shape of the dose curve; as a rule, active = well fitted curve in the direction sought with a large enough effect; inconclusive = small, poorly fitted or top-dose-only effect, or another doubt; inactive = no such curve, though single readings can be large; an effect the other way counts as inactive or inconclusive.

SMILES	TrxR1 substrate	Mito fusion yeast	A549 viability	rTrxR1 inhibitor	Nrf2 block	IDH1 R132H inh
Cc1cccc(C(=O)Nc2cccc3cccnc23)c1	-	-	-	-	?	-
CCOc1ccc(C(=O)Nc2ccccc2N2CCOCC2)cc1	-	-	-	-	.	-
Cc1ccccc1S(=O)(=O)N1CCN(S(=O)(=O)c2ccc3c(c2)OCCO3)CC1	.	.	-	.	-	.
COc1ccc2[nH]cc(CC(=O)O)c2c1	-	-	-	-	-	-
CCC1C(C#N)=C(SCC(N)=O)NC2=C1C(=O)CC(C)(C)C2 (centres undefined)	-	-	-	-	-	-
COc1cccc(NC(=O)c2ccc(CN3CCc4ccccc4C3)cc2)c1	-	-	-	-	15µM	-
CCN1CCN(C(c2ccc(C(F)(F)F)cc2)c2ccc3cccnc3c2O)CC1 (centres undefined)	-	-	-	3.5µM	?	-
CCCCn1c(N)c(N(CC(C)C)C(=O)c2cc(-c3ccco3)nc3ccccc23)c(=O)[nH]c1=O	-	-	-	?	-	-
Cc1ccc(S(=O)(=O)C2(S(=O)(=O)c3ccc(C)cc3)CC2)cc1	-	-	-	-	23.1µM	-
CCOC(=O)Cn1c(C2CC(=O)N(c3ccc(C)cc3)C2)nc2ccccc21 (centres undefined)	-	.	-	-	20.6µM	-
CCOc1ccc(OCC)c(NC(=O)c2cnn(-c3ccc(F)cc3)c2-n2cccc2)c1	-	.	-	-	?	-
Cc1cc(NC(=O)CSc2nc(-c3ccc(Cl)cc3)cs2)no1	-	-	-	-	-	-
Nc1cccc(S(=O)(=O)N2CCN(S(=O)(=O)c3ccc4c(c3)OCCO4)CC2)c1	.	.	-	.	-	.
Cc1[nH]c(SCC(=O)Nc2cc(C(N)=O)cc(C(N)=O)c2)nc1Cc1ccccc1	-	.	-	?	-	-
N#CC1=C(N)SC(N)=C(C#N)C1c1ccnc2ccccc12	-	-	-	31.6µM	-	-
COCCNC(=O)Nc1ccc2c(c1)N(C)C(=O)c1ccccc1S2	-	-	-	-	-	-
N#Cc1ccc(-c2csc(NNC(=O)c3ccccc3)n2)cc1	-	-	-	-	23.1µM	-
COc1cc(C2Nc3ccccc3C(=O)N2Cc2ccco2)ccc1O (centres undefined)	-	.	-	-[0.0914 µM]	-	.
O=C(CSc1nncc2ccccc12)N1CCCCC1	-	-	-	-	10µM	-
Cc1nn(-c2ccccn2)c2nc(-c3cccs3)cc(C(=O)NCc3ccco3)c12	-	-	-	-	?	-
O=C(Cc1nnc(CNC(=O)c2ccccc2)o1)Nc1cc(C(F)(F)F)ccc1Cl	.	.	-	.	-	.
Cc1cccc(C)c1NC(=O)Cn1cc(S(=O)(=O)Cc2ccc(F)cc2)c2ccccc21	-	.	-	-	-	-
CCCn1nc([N+](=O)[O-])c(C(C#N)c2nc3ccccc3o2)c(Cl)c1=O (centres undefined)	-	-	?	11µM	-	-
CCc1ccc2c(c1)c(=O)c(S(=O)(=O)c1ccccc1)cn2CC(=O)Nc1cc(C)ccc1C	-	.	-	-	-	-
O=C(O)c1cccc(Cn2c(Cl)c(/C=N/NC(=O)c3ccc(O)cc3)sc2=O)c1	-	-	-	?	-	-
SMILES	TrxR1 substrate	Mito fusion yeast	A549 viability	rTrxR1 inhibitor	Nrf2 block	IDH1 R132H inh
CC(C1CC1)N(Cc1ccccc1)C(=S)Nc1ccccc1Cl (centres undefined)	-	-	-	-	29µM	-
O=C(CN(C1CCCCC1)S(=O)(=O)c1ccccc1)NCc1ccco1	-	-	-	28µM	-	-
CC1CCN(S(=O)(=O)c2ccc3c(ccc(=O)n3CC(=O)Nc3cccc(F)c3)c2)CC1	-	.	-	-	.	-
O=C(c1cc(-c2ccco2)nc2ccccc12)N1CCN(Cc2ccccc2)CC1	-	-	-	40µM	-	-
CCc1ccc(NC(=O)C(C)OC(=O)c2ccc(NS(=O)(=O)c3ccc(C)c([N+](=O)[O-])c3)cc2)cc1 (centres undefined)	-	-	?	-	20.6µM	-
CN(Cc1ccccc1F)C(=O)c1cccc(NC(=O)CC2SC(N3CCCCC3)=NC2=O)c1 (centres undefined)	-	.	-	-	18µM	-
COCCNC(=S)N(CCc1c(C)[nH]c2ccc(C)cc12)Cc1cc(OC)c(OC)c(OC)c1	-	-	-	-	-	-
NC(=S)n1[nH]c(-c2ccc([N+](=O)[O-])cc2)c(N=Nc2cccc(Cl)c2)c1=O	-	-	?	-	18µM	-
O=C1C=CC(=O)N1c1ccc(OC(F)F)cc1	-	-	-	1.1µM	?	-
C=CCn1c(SC(C)C#N)nc2ccccc2c1=O (centres undefined)	-[0.0914 µM]	.	-	-	-	.
CCOC(=O)c1c(C)[nH]c(C(=O)OCC(=O)NC(C)(C)C)c1C	-	-	-	-	18.4µM	-
CCC(=O)N1c2ccc(S(=O)(=O)NCCc3ccc(OC)c(OC)c3)cc2CC1C (centres undefined)	-	-	-	-	?	-
Cc1ccc(S(=O)(=O)Nc2cccc3ccc(C)nc23)cc1	.	.	-	.	?	.
O=C(/C=C/c1ccccc1)/C=C/c1ccccc1	-	?	-	56.2µM	-	-
CCOC(=O)Cn1c(=O)n(C2CCCCC2)c2nc(-c3ccc(Cl)cc3)nc(C(N)=O)c21	-	.	-	-	.	-
Cc1ccc(S(=O)(=O)N(C)CCCN(C)c2nc(-c3cccs3)nc3ccccc23)cc1	-	.	-	-	-	.
CCOC(=O)C(=Cc1ccc(-n2ccnc2)cc1)C(=O)OCC	-	-	?	20µM	?	-
Brc1cc(Br)c2ncnc(N3CCCCC3)c2c1	-	-	?	-	26µM	-
Clc1ccc(-n2ncc3c(N4CCCCCC4)ncnc32)cc1	-	-	-	-	?	-
O=C(Nc1ccccc1N1CCCCC1)c1ccc([N+](=O)[O-])o1	-	5.6µM	-	?	?	-
CCCc1nnc(NC(=O)c2nc(S(=O)(=O)Cc3ccc(C)cc3)ncc2Cl)s1	-	-	?	50.1µM	-	-
Cc1nc(-c2cccc(NC(=O)c3ccc(-n4nccc4C)cc3)c2)cs1	-	?	-	-	16.4µM	-
O=C(Nc1cccc(Br)c1)c1ccc(Cl)c(S(=O)(=O)N2CCOCC2)c1	-	-	?	-	10.3µM	-
COc1ccc(-c2cc(C)nc(SCC(=O)c3cccc([N+](=O)[O-])c3)n2)cc1	-	-	-	-	21µM	-
